# Experimental data reported in PubChem BioAssay.
# The source made the active and inactive calls. Unless noted, no stated cut-off is given here; in the data, active means inhibition above about 80%; inactive means the rest.
# Experiments:
# [1] = LFS_MB_P medulloblastoma growth inhibition, cell-based, chromothripsis tumors, cisplatin or BGB combos (AID 1671449); details: LFS_MB_P medulloblastoma cells;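 further: cells exposed for 96 hours; 0% = vehicle DMSO and 100% = killing by high DMSO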
# [2] = HDN33 neuroblastoma growth inhibition, cell-based, chromothripsis tumors, cisplatin or BGB combos (AID 1671450); details: HDN33 neuroblastoma cells, stronger effect = higher value;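 further: cells exposed to compound for four days; 0% = vehicle DMSO and 100% = cell killing by high DMSO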
# [3] = ICB984 medulloblastoma cell growth inhibition, synergistic combos for chromothripsis tumors, cisplatin or BGB combos (AID 1671451; call rule not given here;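 further: cells exposed for 96 hours before readout; 0% = vehicle DMSO and 100% = killing by high DMSO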); details: ICB984 medulloblastoma cells, drug combinations, stronger effect = higher value
# [4] = LFS_MB_1R medulloblastoma cell growth inhibition, synergistic combos for chromothripsis tumors, cisplatin or BGB combos (AID 1671452); details: LFS_MB_1R medulloblastoma cells, stronger effect = higher value;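 further: cells exposed for 96 hours before readout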
# [5] = HTB85 osteosarcoma cell growth inhibition, synergistic combos for chromothripsis tumors, BGB or cisplatin IC20 combos (AID 1671453); details: HTB85 osteosarcoma cells, drug combinations, stronger effect = higher value;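 further: cells exposed for 96 hours before readout; 0% = vehicle DMSO and 100% = high DMSO killing control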
# [6] = CRL2098 osteosarcoma cell growth inhibition, synergistic combos for chromothripsis tumors, BGB or cisplatin IC20 combos (AID 1671454); details: CRL2098 osteosarcoma cells, drug combinations, stronger effect = higher value;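 further: cells exposed for 96 h before readout; 0% = vehicle DMSO and 100% = killing by high DMSO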
# [7] = HD-MB03 medulloblastoma cell growth inhibition, synergistic combos for chromothripsis tumors, BGB or cisplatin IC20 combos (AID 1671455; in the data active means inhibition above about 83%;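 further: 0% = vehicle DMSO and 100% = high DMSO as cytotoxic control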); details: HD-MB03 medulloblastoma cells, stronger effect = higher value
# [8] = UWB1.289 ovarian carcinoma cell growth inhibition, synergistic combos for chromothripsis tumors, BGB or cisplatin combos (AID 1671456); details: UWB1.289 ovarian carcinoma cells, stronger effect = higher value;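 further: cells exposed to compound for four days; 0% = vehicle DMSO and 100% = killing by high DMSO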
# [9] = LFS_MB_2R medulloblastoma cell growth inhibition, synergistic combos for chromothripsis tumors, cisplatin combos (AID 1671457); details: LFS_MB_2R medulloblastoma cells, stronger effect = higher value;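 further: cells exposed to compound for four days before readout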
# [10] = MDA-MB-436 breast carcinoma cell growth inhibition, synergistic combos for chromothripsis tumors, BGB or cisplatin combos (AID 1671458; call rule not given here;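 further: cells exposed for 96 hours; 0% = vehicle DMSO and 100% = killing by high DMSO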); details: MDA-MB-436 breast carcinoma growth inhibition, drug combinations, stronger effect = higher value
# [11] = UWB1.289_BRCA1 ovarian cancer growth, cell-based, BGB or cisplatin combinations (AID 1671459); details: UWB1.289 BRCA1 ovarian carcinoma, drug combinations, stronger effect = higher value
# [12] = human astrocyte viability loss, single and combined drugs, cytotoxicity control for chromothriptic childhood tumor combination screen, cell-based, BGB or cisplatin IC20 combos (AID 1671460); details: Human astrocytes, drug combinations, stronger effect = higher value;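 further: cells exposed to compounds for 96 hours before viability readout; 0% = vehicle and 100% = killing control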
# [13] = growth inhibition of BT084 medulloblastoma cells, cell-based, ICGC_MB145, cisplatin and BGB IC40 combos (AID 1671461); details: drug combinations, stronger effect = higher value;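 further: cells exposed to drugs for 96 hours; 0% = vehicle DMSO and 100% = high DMSO full killing control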
# [14] = growth inhibition of RCMB18 medulloblastoma cells, cell-based, cisplatin and BGB IC40 combos (AID 1671462); details: stronger effect = higher value;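 further: cells exposed to compound for four days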
# [15] = growth inhibition of CRL1545 osteosarcoma cells, cell-based, cisplatin and BGB IC20 combos (AID 1671464); details: stronger effect = higher value;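 further: cells exposed to compound for 96 hours before readout; 0% = vehicle DMSO and 100% = high DMSO killing control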
# [16] = viability rescue of complex I mutant cybrids, primary screen, cell-based, galactose medium, ATP luminescence (AID 1645843;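 active means z-score of at least 1.8 in each of two replicates, scored against plate mean and spread of sample wells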;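 further: positive z means more ATP and so rescue of galactose-driven cybrid death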); details: complex I mutant cybrid cells, 72 h, stronger effect = higher value
# [17] = measured here: combination with BGB IC40, at 0.05 µM
# [18] = measured here: with BGB IC20 combination, at 0.5 µM
# [19] = measured here: with cisplatin IC20 combination, at 0.5 µM
# [20] = measured here: combination with cisplatin, at 0.5 µM
# [21] = measured here: combination with cisplatin, at 5 µM
structure (smiles),measurement,setting,value
C=C(C)C1CCC2(C(=O)O)CCC3(C)C(CCC4C5(C)CCC(O)C(C)(C)C5CCC43C)C12 (configuration not stated),inhibition,"[1]; at 0.5 µM, stronger effect = higher value",-26.5% (inactive)
same,inhibition,"[1]; measured here: combination with BGB IC20, at 0.005 µM",-25.5%
same,inhibition,"[1]; measured here: combination with BGB IC40, at 0.005 µM",15.5%
same,inhibition,[1]; [17],-1.2%
same,inhibition,"[1]; measured here: combination with cisplatin, at 0.5 µM, stronger effect = higher value",-45.1%
same,inhibition,"[1]; measured here: combination with cisplatin, at 5 µM, stronger effect = higher value",-28.2%
same,inhibition,"[2]; BGB combo, at 5 µM",-9.64%
same,inhibition,[2]; at 0.5 µM,-2.09% (inactive)
same,inhibition,"[2]; cisplatin combo, at 5 µM",-9.94%
same,inhibition,[2]; [18],-1.87%
same,inhibition,[2]; [19],-3.24%
same,inhibition,"[2]; single agent, at 5 µM",-1.41%
same,inhibition,"[3]; BGB IC20 combo, at 0.005 µM",-15.2%
same,inhibition,"[3]; BGB IC40 combo, at 0.005 µM",-18.6%
same,inhibition,"[3]; BGB IC40 combo, at 0.05 µM",9.33%
same,inhibition,[3]; at 0.5 µM,-29.1% (inactive)
same,inhibition,"[3]; cisplatin combo, at 0.05 µM",9.33%
same,inhibition,"[3]; cisplatin combo, at 0.5 µM",-38%
same,inhibition,"[3]; cisplatin combo, at 5 µM",-7.17%
same,inhibition,"[3]; measured here: 5 uM single agent, at 5 µM",-4.58%
same,inhibition,[4]; at 0.5 µM,-20% (inactive)
same,inhibition,[4]; [17],-20.5%
same,inhibition,[4]; [20],-33%
same,inhibition,[4]; [21],-12.9%
same,inhibition,[5]; at 0.5 µM,-2.9% (inactive)
same,inhibition,"[5]; measured here: with BGB IC20, at 0.5 µM",-17.7%
same,inhibition,"[5]; measured here: with BGB IC20, at 5 µM",-3.73%
same,inhibition,"[5]; measured here: with cisplatin IC20, at 0.5 µM",-4.54%
same,inhibition,"[5]; measured here: with cisplatin IC20, at 5 µM",5.41%
same,inhibition,"[5]; single agent, at 5 µM",-0.003%
same,inhibition,[6]; at 0.5 µM,-11.7% (inactive)
same,inhibition,"[6]; measured here: combination with BGB at IC20, at 0.5 µM",-25.6%
same,inhibition,"[6]; measured here: combination with cisplatin at IC20, at 0.5 µM",19.7%
same,inhibition,[7]; at 0.5 µM,-2.78% (inactive)
same,inhibition,"[7]; measured here: combo with BGB at IC20, at 0.5 µM",-2.46%
same,inhibition,"[7]; measured here: combo with cisplatin at IC20, at 0.5 µM",-4.95%
same,inhibition,[8]; at 0.5 µM,0.66% (inactive)
same,inhibition,"[8]; measured here: inhibition with BGB combination, at 0.05 µM",-7.77%
same,inhibition,"[8]; measured here: inhibition with cisplatin combination, at 0.05 µM",-4.44%
same,inhibition,[9]; at 0.5 µM,0.87% (inactive)
same,inhibition,[9]; [20],-5.32%
same,inhibition,[9]; [21],12.1%
same,inhibition,[10]; at 0.5 µM,-18.9% (inactive)
same,inhibition,"[10]; measured here: BGB combination, at 0.5 µM",-9.2%
same,inhibition,"[10]; measured here: BGB combination, at 5 µM",-5.74%
same,inhibition,"[10]; measured here: cisplatin combination, at 0.5 µM",-43.5%
same,inhibition,"[10]; measured here: cisplatin combination, at 5 µM",3.21%
same,inhibition,"[11]; BGB combination, concentration series, at 5 µM",-4.55%
same,inhibition,[11]; at 0.5 µM,-1.24% (inactive)
same,inhibition,"[11]; cisplatin combination, concentration series, at 5 µM",-5.38%
same,inhibition,[12]; at 0.5 µM,6.79% (inactive)
same,inhibition,"[12]; measured here: combo with BGB IC20, at 0.5 µM",-11.2%
same,inhibition,"[12]; measured here: combo with cisplatin IC20, at 0.5 µM",21%
same,inhibition,[13]; at 0.5 µM,-12.4% (inactive)
same,inhibition,"[13]; cisplatin combination, at 0.5 µM",-2.33%
same,inhibition,"[13]; cisplatin combination, at 5 µM",-35.9%
same,inhibition,"[13]; measured here: BGB IC40 combination 0.05 uM, at 0.05 µM",10.4%
same,inhibition,"[13]; single agent, at 5 µM",-5.82%
same,inhibition,[14]; at 0.5 µM,-0.59% (inactive)
same,inhibition,"[14]; cisplatin combo, at 5 µM",-5.83%
same,inhibition,"[14]; measured here: BGB IC40 combination, at 0.05 µM",12.3%
same,inhibition,[14]; [20],-32.4%
same,inhibition,"[14]; single agent, at 5 µM",7.3%
same,inhibition,[15]; at 0.5 µM,-2.94% (inactive)
same,inhibition,[15]; [18],-13.1%
same,inhibition,[15]; [19],2.15%
same,inhibition,"[15]; single agent, at 0.05 µM",-25.4%
same,inhibition,"[15]; single agent, at 5 µM",16.8%
Cn1ccnc1-c1ccccc1C(=O)N1CCN(Cc2cccc(Cl)c2)CC1,z-score,[16],0.665 (inactive)
CCN1CCC(N2CCCC(CN3CCCC3)C2)CC1 (configuration not stated),z-score,[16],-0.48 (inactive)
CC[C@H](C)[C@H](N)C(=O)N1CCC(Cn2cc(-c3ccc(F)cc3)nn2)CC1,z-score,[16],-0.33 (inactive)
Clc1cccn2c(-c3ccccc3OC3CCCC3)nnc12,z-score,[16],0.365 (inactive)
